Results: PubChem BioAssay (EPA / NIEHS)
Records with an inconclusive call do not appear. Activity calls are given as the source filed them. How the source made its calls: active means hit-call score of the fitted dose curve at least 0.9, where 1 is the maximum; inconclusive means response in the unintended direction; inactive means score below 0.9.

read-out: Cytochrome P450 2B6 (Homo sapiens) (UniProt P20813); experiment: CLD_CYP2B6_48hr: CellzDirect (CLD) Gene Expression Assay for xenobiotic metabolism (CYP2B6) at 48 hours (AID 2283699);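 further: actives raise transcript level above DMSO so potency reflects induction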
Experimental: CLD_48hr is a cell-based, multiplexed-readout assay that uses hepatocyte, a human liver primary cell, with measurements taken at 48 hours after chemical dosing in a 96-well plate.CLD_CYP2B6_48hr is one of 16 assay component(s) measured or calculated from the CLD_48hr assay. It is designed to make measurements of mRNA induction, a form of inducible reporter, as detected with chemiluminescence signals by Quantitative Nuclease Protection Assay (qNPA) technology.Data from the assay component CLD_CYP2B6_48hr was analyzed at the endpoint, CLD_CYP2B6_48hr, in the positive analysis fitting direction relative to DMSO as the negative control and baseline of activity. Using a type of inducible reporter, gain-of-signal activity can be used to understand changes in the reporter gene as they relate to the gene CYP2B6. Furthermore, this assay endpoint can be referred to as a primary readout. To generalize the intended target to other relatable targets, this assay endpoint is annotated to the cyp intended target family, where subfamily is xenobiotic metabolism.
Human hepatocyte cultures were treated daily for two consecutive days with fresh dosing solutions containing appropriate concentrations of the 320 ToxCast chemicals (chemical identities were blinded to CellzDirect and other ToxCast collaborators), vehicle control (0.2% DMSO), and positive control inducers as summarized in Table 1. Due to the large number of treatment groups and chemicals examined, the ToxCast chemicals were divided into two groups (spanning two independent cultures of hepatocytes from separate donor preparations (Hu778: ToxCast plates 1 and 2; Hu776: ToxCast plates 3 and 4). Each preparation of human hepatocyte cultures was treated with respective vehicle control, medium only control, set of six positive controls/reference chemicals for the five hepatic receptor pathways, and a subset of eight of the ToxCast chemicals (indoxacarb, pyrithiobac-sodium, norflurazon, cyhalofop-butyl, methomyl, thiram, acetochlor, and propiconazole). These replicate data, coupled with internal replicates designed within the blinded ToxCast chemical library, provided additional data to evaluate interindividual differences between hepatocyte preparations and their potential impact on chemical profiles.Cell morphology and integrity were evaluated using phase-contrast microscopy as an indicator of hepatocyte cell health (Tyson & Green, 1987). Cultures for each treatment group (i.e., media, vehicle [0.2% DMSO], positive control inducers [multiple concentrations], and the ToxCast chemicals [multiple concentrations]) were observed and cell morphology was assessed relative to vehicle control cultures at each harvest time point (0, 6, 24, or 48 h). […] Images were evaluated at the conclusion of the study to assess changes in cell integrity and account for the effects of chemical exposure on uncharacteristic changes in concentration-dependent gene expression profiles. The results from these determinations of apparent cytotoxicity were annotated (yes/no) alongside the corresponding qNPA data for reference.At the conclusion of each treatment period, hepatocyte cultures (96-well) were washed with 1 volume of HBSS, lysed by addition of 25 ul ArrayPlate lysis buffer (HTG, Tucson, AZ), and 70 ul/well of Denaturation Oil, denatured by incubation at 95C for 10 min, and frozen at approximately -70C until analysis by nuclease protection assay (qNPA) (Roberts et al., 2007). For qNPA analysis, cell lysates were thawed at 50C for approximately 30 min, qNPA probes were added, and samples were incubated at 95C for 10 min to begin the detection process by denaturing the target RNA, dissociating the duplexes and secondary structure hybridization. At the conclusion of the hybridization period, S1 nuclease reagent was added to each sample to digest all nonprotected nucleotides at 50C for 60-90 min. […]

Row | Compound | outcome | AC50
1 | O=C(NC(=O)c1c(F)cccc1F)Nc1ccc(OC(F)(F)C(F)OC(F)(F)F)c(Cl)c1 (stereo not given) | inactive | 
2 | CCC(C)(NC(=O)c1cc(Cl)c(C)c(Cl)c1)C(=O)CCl (stereo not given) |  | 0.403 nM (active)
3 | CNC(=O)Oc1ccccc1OC(C)C |  | 1510 nM (active)
4 | O=C(O)C(F)(F)C(F)(F)C(F)(F)C(F)(F)C(F)(F)C(F)(F)C(F)(F)F | inactive | 
5 | COc1cc(OC)nc(NC(=O)NS(=O)(=O)c2cc(NC=O)ccc2C(=O)N(C)C)n1 | inactive | 
6 | CNC(=O)/C=C(\C)OP(=O)(OC)OC | inactive | 
7 | CC(C)(C)C(O)C(Oc1ccc(Cl)cc1)n1cncn1 (stereo not given) |  | 3180 nM (active)
8 | CC(C)N(C(=O)COc1nnc(C(F)(F)F)s1)c1ccc(F)cc1 |  | 10900 nM (active)
9 | COC(=O)c1ccccc1S(=O)(=O)NC(=O)N(C)c1nc(C)nc(OC)n1 | inactive | 
10 | Cc1[nH]c(=O)n(C(C)(C)C)c(=O)c1Cl |  | 4850 nM (active)
11 | CCS(=O)(=O)c1cccnc1S(=O)(=O)NC(=O)Nc1nc(OC)cc(OC)n1 | inactive | 
12 | COP(=O)(OC)OC=C(Cl)Cl | inactive | 
13 | CCN(CC)C(=O)SCc1ccc(Cl)cc1 |  | 20000 nM (active)
14 | C[C@H]1[C@H](c2ccc(Cl)cc2)SC(=O)N1C(=O)NC1CCCCC1 |  | 1900 nM (active)
15 | CCOC1Oc2ccc(OS(C)(=O)=O)cc2C1(C)C (stereo not given) |  | 1440 nM (active)
16 | C#CCN1C(=O)COc2cc(F)c(N3C(=O)C4=C(CCCC4)C3=O)cc21 |  | 652 nM (active)
17 | O=[N+]([O-])/N=C1\NCCN1Cc1ccc(Cl)nc1 | inactive | 
18 | CC(C)OC(=O)Nc1cccc(Cl)c1 |  | 20000 nM (active)
19 | CC(C)(C)C(O)/C(=C\c1ccc(Cl)cc1Cl)n1cncn1 (stereo not given) |  | 983 nM (active)
20 | CCCN(CCOc1c(Cl)cc(Cl)cc1Cl)C(=O)n1ccnc1 |  | 128 nM (active)

Row | Compound | outcome | AC50
21 | COc1nn(CSP(=S)(OC)OC)c(=O)s1 |  | 655 nM (active)
22 | O=C(Nc1ccccc1)Nc1cnns1 |  | 5630 nM (active)
23 | O=C(O)CCCOc1ccc(Cl)cc1Cl | inactive | 
24 | Oc1ccc(Cl)cc1Cc1ccccc1 | inactive | 
25 | COP(=S)(OC)Oc1ccc([N+](=O)[O-])cc1 |  | 7550 nM (active)
26 | O=S1OCC2C(CO1)C1(Cl)C(Cl)=C(Cl)C2(Cl)C1(Cl)Cl (stereo not given) |  | 980 nM (active)
27 | Clc1ccccc1-c1nnc(-c2ccccc2Cl)nn1 |  | 3080 nM (active)
28 | COP(=S)(OC)Oc1ccc(SC)c(C)c1 |  | 4480 nM (active)
29 | CCCN(CCC)c1c([N+](=O)[O-])cc(C(F)(F)F)cc1[N+](=O)[O-] |  | 1370 nM (active)
30 | CCC(C)Nc1c([N+](=O)[O-])cc(C(C)(C)C)cc1[N+](=O)[O-] (stereo not given) |  | 2440 nM (active)
31 | CCC(C)(C)C(=O)OC1=C(c2ccc(Cl)cc2Cl)C(=O)OC12CCCCC2 | inactive | 
32 | COC(=O)c1ccccc1CS(=O)(=O)NC(=O)Nc1nc(OC)cc(OC)n1 | inactive | 
33 | CCOCN(C(=O)CCl)c1c(C)cccc1CC |  | 509 nM (active)
34 | O=[N+]([O-])c1c(Cl)c(Cl)c(Cl)c(Cl)c1Cl |  | 1900 nM (active)
35 | CC1(C)C(C=C(Cl)Cl)C1C(=O)OC(C#N)c1ccc(F)c(Oc2ccccc2)c1 (stereo not given) |  | 7550 nM (active)
36 | Cc1cc(C)nc(NC(=O)NS(=O)(=O)c2ccccc2C(=O)OC2COC2)n1 | inactive | 
37 | OCCOc1ccccc1 | inactive | 
38 | CCc1ccc(C(=O)NN(C(=O)c2cc(C)cc(C)c2)C(C)(C)C)cc1 |  | 2180 nM (active)
39 | CCOc1nc(NC)nc(NC(=O)NS(=O)(=O)c2ccccc2C(=O)OC)n1 | inactive | 
40 | ClC1C(Cl)C(Cl)C(Cl)C(Cl)C1Cl (stereo not given) |  | 44.1 nM (active)
